# Measured values as given in the supplement of paper PMC7366291.
# Where a name gives a salt, the structure may show the parent alone. ± gives the standard deviation or the standard deviation of the averaged measurements.
# Legend:
# Settings in all cases: 25 µM; exposure: 24-48 hpf
# [1] = system: Danio rerio Tg(wt1b:EGFP) embryo, pronephros; experiment: glomerular separation, fold change vs DMSO control; higher = glomeruli further apart (abnormal)
# In short: (§1)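 Distances and angles describing the pronephros were computed by a Fiji macro from 16 reference points set manually on maximum projections of dorsal images. These images came from dechorionated Tg(wt1b:EGFP) zebrafish embryos held in agarose-filled 96-well plates after exposure to 25 μM compound in 0.5% DMSO, in HEPES-buffered E3 with 0.003% PTU, from 24 to 48 hpf at 28.5°C. Any value more than 2 SD from the feature mean was excluded. Features are stated as fold change relative to the mean of same-day DMSO-treated embryos.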
# [2] = system: Danio rerio Tg(wt1b:EGFP) embryo, pronephros; experiment: glomerular width (mean of left and right), fold change vs DMSO control; higher = wider glomerulus
# In short: as §1
# [3] = system: Danio rerio Tg(wt1b:EGFP) embryo, pronephros; experiment: fraction of imaged embryos annotated as normal kidney; higher = less nephrotoxic; extreme values may be limits of the assay
# In short: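 From 24 to 48 hpf at 28.5°C, dechorionated Tg(wt1b:EGFP) zebrafish embryos in 12-well plates were kept in 5 mM HEPES-buffered E3 with 0.003% PTU, 0.5% DMSO and 25 μM compound. Pronephroi were imaged by widefield fluorescence at 470 nm and judged by eye from maximum projections. Reported is the proportion of embryos per treatment in the normal-kidney category.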
# [4] = system: Danio rerio Tg(wt1b:EGFP) embryo, pronephros; experiment: pronephric angle neck segment to proximal convoluted tubule (mean of left and right), fold change vs DMSO control; higher = larger pronephric angle
# In short: as §1
SMILES,glomerular separation [1],glomerular width [2],fraction of imaged embryos annotated as normal kidney [3],pronephric angle neck segment [4]
C[C@]12Cc3c[nH]nc3C[C@@H]1CC[C@@H]1[C@@H]2CC[C@@]2(C)[C@H]1CC[C@]2(C)O [Stanozolol],1.31 ± 0.44,1.03 ± 0.076,0.75,1.01 ± 0.085
COc1ccc(C(=O)N2CCCC2=O)cc1 [Aniracetam],0.837 ± 0.17,1.06 ± 0.052,0.75,1.02 ± 0.019
OC(c1ccccc1)(c1ccccc1)C1CCNCC1 [Azacyclonol],0.869 ± 0.25,0.9558 ± 0.0054,0.833,0.994 ± 0.029
Fc1ccc(C(OCCN2CCN(CCCc3ccccc3)CC2)c2ccc(F)cc2)cc1,5.45 ± 2.3,0.737 ± 0.028,0,1.02 ± 0.097
CN(C)C(=O)Oc1ccc[n+](C)c1 [Pyridostigmine iodide],1.26 ± 0.35,0.982 ± 0.096,0.917,1.03 ± 0.013
C[C@H](N)[C@H](O)c1ccc(O)c(O)c1 [Levonordefrin],1.13 ± 0.33,1.04 ± 0.016,0.667,0.982 ± 0.012
CCC(=O)O[C@H]1CC[C@H]2[C@@H]3CCC4=CC(=O)CC[C@]4(C)[C@H]3CC[C@]12C [Testosterone propionate],1.12 ± 0.46,1.03 ± 0.035,0.75,0.9686 ± 0.0074
CCN(C)C(=O)Oc1cccc([C@H](C)N(C)C)c1 [Rivastigmine],1.1 ± 0.33,0.8935 ± 0.007,0.917,0.9906 ± 0.0047
C[N+]1(C)CCCC(OC(=O)C(O)(c2ccccc2)c2ccccc2)C1 (stereo not drawn) [Mepenzolate bromide],1.4 ± 0.8,1.01 ± 0.011,0.727,1 ± 0.054
C[C@]12CCC(=O)C=C1CC[C@@H]1[C@@H]2C(=O)C[C@]2(C)C(=O)CC[C@@H]12 [Adrenosterone],0.651 ± 0.16,1.005 ± 0.0024,1,0.958 ± 0.021
O=c1[nH]c2ccccc2n1CCCN1CCC(n2c(=O)[nH]c3cc(Cl)ccc32)CC1 [Domperidone],0.857 ± 0.34,1.03 ± 0.08,0.818,0.963 ± 0.041
O=[N+]([O-])O[C@H]1CO[C@H]2[C@@H]1OC[C@H]2O[N+](=O)[O-] [Isosorbide dinitrate],1.15 ± 0.34,0.9189 ± 0.0074,0.833,1.02 ± 0.024
COc1ccc(CCN)cc1OC [Homoveratrylamine],1.13 ± 0.38,0.994 ± 0.012,0.75,0.972 ± 0.021
O=[N+]([O-])O[C@@H]1CO[C@H]2[C@@H]1OC[C@@H]2O [Isosorbide mononitrate],0.951 ± 0.48,1.04 ± 0.019,0.833,0.986 ± 0.021
"NCC(CC(=O)O)c1ccc(Cl)cc1 (racemic) [Baclofen (R,S)]",0.757 ± 0.3,0.933 ± 0.0029,0.833,0.829 ± 0.056
"CNCC(O)c1ccc(O)cc1 (racemic) [(+,-)-Synephrine]",1.01 ± 0.41,0.959 ± 0.015,0.833,1.017 ± 0.0012
N[C@@H]1C[C@H]1c1ccccc1 [Tranylcypromine hydrochloride],1.03 ± 0.28,1.021 ± 0.0055,0.727,1.01 ± 0.038
C[C@]12CC[C@H](O)C[C@H]1CC[C@@H]1[C@@H]2C[C@@H](O)[C@]2(C)[C@@H](C3=CC(=O)OC3)CC[C@]12O [Digoxigenin],0.711 ± 0.21,0.994 ± 0.017,0.917,0.9639 ± 0.0077
C[C@]12CC[C@H](O)C[C@H]1CC[C@@H]1[C@@H]2CC[C@]2(C)[C@@H](C3=CC(=O)OC3)CC[C@]12O [Digitoxigenin],1.38 ± 0.71,1.0869 ± 0.00048,0.667,1.03 ± 0.066
CN[C@@H]1C[C@@H](c2ccc(Cl)c(Cl)c2)c2ccccc21 [Indatraline hydrochloride],0.788 ± 0.28,1.04 ± 0.011,0.833,0.9756 ± 0.0089
CN1[C@@H]2CC[C@H]1C[C@@H](OC(=O)C(CO)c1ccccc1)C2 (stereo partly drawn) [Atropine sulfate monohydrate],1.25 ± 0.3,1.04 ± 0.011,1,1 ± 0.063
CCN(C(C)=O)c1cccc(-c2ccnc3c(C#N)cnn23)c1 [Zaleplon],0.976 ± 0.47,0.943 ± 0.034,0.833,1.03 ± 0.027
COc1cc2c(c(OC)c1OC)-c1ccc(OC)c(=O)cc1[C@@H](NC(C)=O)CC2 [Colchicine],1.2 ± 0.47,0.827 ± 0.047,0.667,1.06 ± 0.044
CC1OC(OC2/C=C/C=C/C=C/C=C/CC/C=C/C=C/[C@H](C)[C@@H](O)[C@@H](C)[C@H](C)OC(=O)CC(O)CC(O)CC(O)CCC(O)C(O)C[C@]3(O)CC(O)C(C(=O)O)C(C2)O3)C(O)C(N)C1O (stereo partly drawn) [Nystatine],0.778 ± 0.16,0.994 ± 0.05,1,1.05 ± 0.053
CNC(C)(C)Cc1ccccc1 [Mephentermine hemisulfate],0.946 ± 0.41,1.08 ± 0.036,1,0.991 ± 0.081
CC(=O)O[C@H]1C[C@@H]2CC[C@@H]3[C@H](CC[C@@]4(C)[C@H]3C[C@H]([N+]3(C)CCCCC3)[C@@H]4OC(C)=O)[C@@]2(C)C[C@@H]1[N+]1(C)CCCCC1 [Pancuronium bromide],1.23 ± 0.41,0.928 ± 0.13,1,0.955 ± 0.047
CC(C)(C)NCC(O)c1cc(Cl)c(N)c(Cl)c1 (stereo not drawn) [Clenbuterol hydrochloride],1.04 ± 0.33,1.08 ± 0.032,0.75,1 ± 0.067
